The test system of assay [1] is Plasmodium falciparum Sir2 (PF13_0152, Sir2A). Kind of assay: Plasmodium falciparum Sir2A binding compounds – biochemical, small-molecule microarray, 635 nm fluorescence, primary screen (AID 1098).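 Further: score merges spot fluorescence intensity with its signal-to-noise ratio.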 The following applies: fluorescence 635 nm, higher = more signal.
Assay [2] can be described thus: probe aDKK1 binding to arrayed compounds – biochemical, biotinylated probe, 635/667 nm fluorescence, primary screen (AID 1099).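 Further: score merges 667nm spot fluorescence with signal to noise across triplicate slides; reference of the scale not given here.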 The following applies: small-molecule microarray, higher = more signal.
The nature of assay [3]: probe aCHRDL2 binding to arrayed compounds – biochemical, biotinylated probe, 635/667 nm fluorescence, primary screen (AID 1100). The following applies: small-molecule microarray, higher = more signal.
Assay [4] in a line: change in splice reporter luminescence, either direction, cell-based, HEK293, spliceosome inhibition project, primary screen (AID 1101).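 Further: HEK293 cells carrying a splicing-competent luciferase reporter gene; test concentration not given here.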 The following applies: HEK293 splicing luciferase reporter, 24 h, higher = more signal, called active from +8 up or from −8 down. (In general: In a reporter assay the amount or activity of a reporter protein is the signal.)
Assay [5] deals with Fibroblast growth factor 10 (Homo sapiens) (UniProt O15520). Kind of assay: compounds binding fibroblast growth factor 10 – biochemical, small-molecule microarray, 635 nm fluorescence, primary screen (AID 1102). The following applies: FGF10 binding, fluorescence 635 nm, higher = more signal.
Sequence of Fibroblast growth factor 10 (Homo sapiens) (O15520 whole entry, looked up): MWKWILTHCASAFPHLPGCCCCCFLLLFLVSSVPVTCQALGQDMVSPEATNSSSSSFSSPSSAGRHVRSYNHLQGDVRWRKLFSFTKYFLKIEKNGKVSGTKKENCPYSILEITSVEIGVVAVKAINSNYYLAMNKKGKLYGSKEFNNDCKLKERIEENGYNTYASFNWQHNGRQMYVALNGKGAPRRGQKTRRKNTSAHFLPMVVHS
Assay [6] deals with glycogen synthase kinase-3 (GSK3A per assay name; protocol says GSK3B). Kind of assay: compounds binding glycogen synthase kinase-3 – biochemical, small-molecule microarray, 635 nm fluorescence, GSK3A, primary screen (AID 1103). Further: the record names both GSK3A and GSK3B. The following applies: fluorescence 635 nm, higher = more signal.
Assay [7] has as its target Epidermal growth factor receptor (Homo sapiens) (UniProt P00533). Kind of assay: compounds binding epidermal growth factor receptor – biochemical, small-molecule microarray, 635 nm fluorescence, primary screen (AID 1104).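 Further: score merges 667 nm emission intensity with spot signal to noise over triplicate slides.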 The following applies: EGFR binding, higher = more signal.
Assay [8] addresses Follistatin-related protein 3 (Homo sapiens) (UniProt O95633). Kind of assay: compounds binding follistatin-related protein 3 – biochemical, small-molecule microarray, 635 nm fluorescence, primary screen (AID 1105).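 Further: score merges emission near 667 nm and signal to noise per printed spot across three slides.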 The following applies: FSTL3 binding, higher = more signal.
In assay [9] the target is Dickkopf-related protein 1 (Homo sapiens) (UniProt O94907). Kind of assay: small molecules binding DKK1 protein – biochemical, small-molecule microarray, 635 nm fluorescence scan, primary screen (AID 1106).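 Further: score merges emission near 667 nm with signal to noise over three replicate slides.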 The following applies: higher = more signal.
Sequence of Dickkopf-related protein 1 (Homo sapiens) (O94907 whole entry, looked up): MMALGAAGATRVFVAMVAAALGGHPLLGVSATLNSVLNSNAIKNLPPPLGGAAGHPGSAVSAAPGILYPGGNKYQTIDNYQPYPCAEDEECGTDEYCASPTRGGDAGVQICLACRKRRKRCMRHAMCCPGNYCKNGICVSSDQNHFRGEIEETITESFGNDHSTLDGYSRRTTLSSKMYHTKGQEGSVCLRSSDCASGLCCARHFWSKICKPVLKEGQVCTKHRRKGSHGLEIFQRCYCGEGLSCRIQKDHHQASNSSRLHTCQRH
The subject of assay [10] is Inhibin beta A chain (activin A). Kind of assay: small molecules binding activin A – biochemical, small-molecule microarray, 635 nm fluorescence scan, primary screen (AID 1107).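 Further: mouse activin A protein probed at 4.33 µg/mL on printed slides; score merges bound-protein fluorescence near 667 nm with spot signal-to-noise.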 The following applies: INHBA, higher = more signal.

Values joined by “and” are separate entries in the source; they are usually repeats but may differ in a detail not shown here. Identical values can stand only once. Active and inactive are the calls of the source.

Sequence of Epidermal growth factor receptor (Homo sapiens) (P00533 whole entry, looked up): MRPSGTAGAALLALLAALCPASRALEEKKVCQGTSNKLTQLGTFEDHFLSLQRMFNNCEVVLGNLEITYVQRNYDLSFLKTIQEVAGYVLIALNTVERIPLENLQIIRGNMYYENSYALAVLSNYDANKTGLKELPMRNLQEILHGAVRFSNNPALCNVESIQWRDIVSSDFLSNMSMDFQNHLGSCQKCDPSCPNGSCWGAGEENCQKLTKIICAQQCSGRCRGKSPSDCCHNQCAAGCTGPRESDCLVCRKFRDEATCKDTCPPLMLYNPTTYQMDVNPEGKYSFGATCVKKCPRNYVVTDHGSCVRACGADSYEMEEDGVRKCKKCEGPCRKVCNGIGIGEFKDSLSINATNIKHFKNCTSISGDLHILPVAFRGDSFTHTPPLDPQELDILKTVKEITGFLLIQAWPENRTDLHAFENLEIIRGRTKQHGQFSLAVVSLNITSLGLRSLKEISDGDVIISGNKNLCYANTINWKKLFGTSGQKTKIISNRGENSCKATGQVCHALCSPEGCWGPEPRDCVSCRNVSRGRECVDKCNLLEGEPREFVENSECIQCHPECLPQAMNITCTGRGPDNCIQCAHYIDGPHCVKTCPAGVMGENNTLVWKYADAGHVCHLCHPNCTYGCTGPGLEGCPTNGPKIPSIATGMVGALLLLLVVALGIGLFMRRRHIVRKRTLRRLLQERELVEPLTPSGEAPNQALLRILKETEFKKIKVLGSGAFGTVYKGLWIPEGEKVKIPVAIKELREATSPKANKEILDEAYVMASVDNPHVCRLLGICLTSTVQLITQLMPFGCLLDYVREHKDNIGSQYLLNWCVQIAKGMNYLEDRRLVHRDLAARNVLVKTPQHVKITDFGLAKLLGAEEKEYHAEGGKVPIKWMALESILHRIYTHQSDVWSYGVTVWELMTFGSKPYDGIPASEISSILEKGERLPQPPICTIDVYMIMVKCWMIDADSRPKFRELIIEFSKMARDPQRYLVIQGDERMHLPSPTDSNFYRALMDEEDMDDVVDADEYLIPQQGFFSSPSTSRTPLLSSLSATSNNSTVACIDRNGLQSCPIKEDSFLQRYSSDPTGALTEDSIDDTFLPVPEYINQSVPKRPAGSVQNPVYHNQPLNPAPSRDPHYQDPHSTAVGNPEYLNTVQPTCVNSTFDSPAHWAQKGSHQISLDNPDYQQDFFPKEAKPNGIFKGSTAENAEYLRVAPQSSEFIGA
Sequence of Follistatin-related protein 3 (Homo sapiens) (O95633 whole entry, looked up): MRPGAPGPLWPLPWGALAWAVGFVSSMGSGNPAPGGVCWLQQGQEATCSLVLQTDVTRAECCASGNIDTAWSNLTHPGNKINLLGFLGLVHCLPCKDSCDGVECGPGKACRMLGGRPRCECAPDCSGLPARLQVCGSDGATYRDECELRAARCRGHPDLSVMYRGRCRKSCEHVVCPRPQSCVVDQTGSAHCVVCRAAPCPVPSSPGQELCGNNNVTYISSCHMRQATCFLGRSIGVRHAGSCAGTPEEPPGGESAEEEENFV

With `C=CCN(Cc1ccccc1)C(=O)C1N(C(C)(C)CO)C(=O)C2C(C(=O)O)C3C=CC21O3` (stereo not given), the composite z-score in assay [1] was 0.107 and 0.29; in [2] it was -0.135 and -0.486; in [3], 0.708 and 0.849; in assay [5], -1.46 and -2; in assay [6] it was -0.767 and -1.51; in assay [7], -2.64 and -1.86. Further, the composite z-score was -1.45 and -1.73 in assay [8]; -2.3 and -1.58 in assay [9]; -4.6 and -2.88 in assay [10]. Also, in assay [4], the z-score is 0.0525 (inactive) and 0.382 (inactive).
As to `C=CCN(C(=O)C(c1cccs1)N(C(=O)/C=C\C(=O)O)C(C)(C)CO)c1ccc(OC)cc1` (stereo not given), the composite z-score was 1.39 and -1.69 in assay [1]; -0.117 and -0.0312 in [2]; 0.599 and 0.476 in [3]; -0.477 and -0.869 in assay [5]; -0.41 and -0.514 in assay [6]; -0.869 and -2.11 in [7]. The composite z-score in assay [8] was -1.4 and -1.37; in assay [9] it was -0.789 and -0.497; in assay [10] it was -1.07 and -0.761. Also, in [4], the z-score is -2.61 (inactive) and -1.39 (inactive).
Take `CO[C@H]1COC(=O)[C@H](C)NC(=O)CC=C[C@@H](C)[C@H](OC)COC(=O)CC=C[C@@H]1C`: the composite z-score in [1] is 0.523; in assay [2], -0.785; in [3], -1.62; in assay [5], 0.504; in [6] it was 1.04; in assay [7], 1.49. Also, the composite z-score in assay [8] is 1.45; in assay [9], 1.62; in assay [10], 1.68. Further, the z-score in [4] is 0.506 (inactive).
Consider `C[N+](C)(C)CCCCNC(=O)[C@@H]1C[C@@H]2C(=O)N[C@@H](CCCC[N+](C)(C)C)C(=O)N2[C@@H]1c1cccc(OCCO)c1`, for which the composite z-score in [1] is 1.03 and 0.616; in assay [2] it was 0.0631 and 0.217; in assay [3], -0.0665 and 0.574; in [5], 1.51 and 1.4; in [6], 1.35 and 0.785; in [7], 1.33 and 0.0943. For the same compound, the composite z-score in assay [8] is 1.5 and 1.33; in [9], 2.14 and 1.67; in [10], 0.804 and -0.833. Further, the z-score in assay [4] was -0.21 (inactive) and 0.129 (inactive).
With `CN1C(=O)C2CC=C([C@H]3Oc4ccccc4S(=O)(=O)N4CCC[C@@H]34)CC2C1=O` (stereo not given in full), the composite z-score is 0.149 and 0.302 in assay [1]; -0.226 and -0.273 in [2]; -0.344 and -0.424 in assay [3]; -0.575 and -0.066 in [5]; -0.913 and -0.794 in assay [6]; -0.297 and -0.148 in assay [7]. Besides, the composite z-score in assay [8] is -0.837 and -0.641; in [9], 0.0379 and 0.305; in assay [10], 0.315 and 0.808. Also, in [4], the z-score is 0.776 (inactive) and 0.117 (inactive).
Turning to `C=CCN(C(=O)C1N(C(C)(C)CO)C(=O)C2C(C(=O)O)C3C=CC21O3)C(C)(C)C` (stereo not given), the composite z-score in assay [1] was -0.0242 and 0.712; in assay [2] it was 0.338 and 0.0018; in [3] it was 1.06 and 1.01; in [5], -0.95 and -1.33; in [6], -1.24 and -1.03; in assay [7] it was -2.18 and -1.68. In addition, the composite z-score was -2.45 and -2.42 in assay [8]; -2.28 and -3.04 in assay [9]; -3 and -3.14 in [10]. In addition, in assay [4], the z-score is 0.153 (inactive) and -0.231 (inactive).
`CCN1C(=O)[C@H]2[C@H]3[C@H](O)[C@H](O)CC(=NNC(=O)OCc4ccc(OC)cc4)[C@H]3CC[C@H]2C1=O`: the composite z-score in [1] is 0.182; in [2], 1.55; in assay [3] it was 1.27; in assay [5] it was 0.178; in [6], -0.152; in [7], -0.698. Also, the composite z-score in [8] was 0.0229; in assay [9] it was -0.819; in assay [10], 0.0193. Moreover, the z-score in assay [4] was -0.324 (inactive).
On to `CC[C@@H]1C(Sc2ccccc2)C(C(=O)O)[C@H](c2ccc(C)cc2)N1S(=O)(=O)c1ccc(C)cc1` (stereo not given in full), for which the composite z-score in assay [1] is 1.68 and 1.07; in assay [2] it was 0.46 and -0.127; in assay [3], 0.731 and 0.46; in [5] it was 0.617 and 0.881; in [6], 0.414 and 1.14; in [7] it was -0.233 and 0.267. Also, the composite z-score is 0.437 and 0.874 in assay [8]; -0.72 and 0.0831 in assay [9]; 0.653 and 0.302 in [10]. Further, in [4], the z-score is -0.0623 (inactive) and -0.895 (inactive).
In the case of `CC(CO)N1C(=O)[C@@H]2C3C(=O)OCCC=C[C@H]3OC23C=CCN(c2ccc4ccccc4c2)C(=O)[C@@H]13` (stereo not given in full), the composite z-score in [1] is 0.971 and 0.0013; in assay [2], 0.0565 and -0.627; in assay [3], 0.691 and -0.64; in assay [5], -0.773 and -0.238; in assay [6], -0.236 and -0.0124; in [7], -1.06 and -0.897. The composite z-score in [8] was -0.352 and 0.329; in assay [9], -1.6 and -0.929; in assay [10], 0.665 and 0.142. Moreover, the z-score in assay [4] was 0.132 (inactive) and 0.555 (inactive).
On to `CCOC(=O)NN=C1C[C@@H](O)[C@@H](O)[C@@H]2[C@@H]3C(=O)N(Cc4ccc5c(c4)OCO5)C(=O)[C@@H]3CC[C@@H]12`, for which the composite z-score in [1] is 0.0867; in assay [2], -0.0464; in assay [3] it was -0.331; in [5], 0.0364; in assay [6], 0.424; in [7], 0.231. Moreover, the composite z-score in [8] is -0.406; in assay [9] it was 0.0071; in [10], -0.134. In assay [4], the z-score is 0.0278 (inactive).
Regarding `O=C1NC(=O)C2C1C=CC(C(O)c1ccc([N+](=O)[O-])cc1)N2Nc1ccc(Cl)cc1Cl` (stereo not given), the composite z-score in assay [1] was 0.59 and 0.0889; in assay [2] it was -0.0543 and 1.09; in [3] it was 0.765 and 0.824; in assay [5] it was 0.945 and 0.229; in [6], 0.0563 and 0.737; in assay [7], 0.0939 and -0.12. Besides, the composite z-score in assay [8] was 0.272 and 0.132; in assay [9] it was 0.0264 and -0.297; in assay [10], 1.13 and 1.31. For the same compound, the z-score in [4] is -1.06 (inactive) and -1.49 (inactive).
Consider `C=CC[C@H](O)c1ccc(OCCO)cc1`, for which the composite z-score was 0.142 and -0.925 in assay [1]; 0.203 and -0.308 in assay [2]; 0.777 and 0.484 in [3]; -0.603 and -0.328 in assay [5]; -0.92 and -2.17 in assay [6]; -0.883 and -0.455 in assay [7]. In addition, the composite z-score in assay [8] is -0.382 and -0.0904; in [9], -1.06 and -0.251; in assay [10], 0.149 and 0.677. Also, the z-score in assay [4] was 0.296 (inactive) and 2.7 (inactive).
With `C=CCN(CCCCC)C(=O)C(c1cccs1)N(CCOCCO)C(=O)/C=C\C(=O)O` (stereo not given), the composite z-score in [1] was 0.0427 and 0.42; in [2], -0.588 and -0.228; in assay [3] it was 0.658 and 0.6; in assay [5], -1.6 and -0.98; in assay [6], -0.918 and -0.491; in assay [7], -1.05 and -0.766. Further, the composite z-score in [8] was -0.411 and -0.744; in assay [9], -1.04 and -1.54; in [10], -1.79 and -0.36. In addition, the z-score in [4] is -0.841 (inactive) and -1.36 (inactive).
Turning to `C[C@@H](ON=C1[C@H]2CCn3c(=O)n(-c4ccccc4)c(=O)n3[C@H]2[C@H](O)[C@@H]2O[C@H]12)c1cn([C@H](CO)Cc2ccccc2)nn1`, the composite z-score in [1] is 0.494; in [2], -0.173; in [3], -0.569; in [5], 0.416; in assay [6], 0.438; in assay [7] it was 0.419. Moreover, the composite z-score in assay [8] is 0.572; in assay [9], 0.462; in assay [10] it was -0.0477. Also, the z-score in [4] was 0.211 (inactive).
As for `C=CCN(Cc1ccccc1)C(=O)C1N(CCCCCCO)C(=O)C2C(C(=O)O)C3C=CC21O3` (stereo not given), the composite z-score is 0.751 and 0.912 in [1]; -0.0659 and -0.197 in [2]; 0.991 and 0.926 in [3]; -1.02 and -2.08 in assay [5]; -0.973 and -1.08 in [6]; -1.7 and -1.71 in assay [7]. Further, the composite z-score is -1.49 and -1.67 in [8]; -1.79 and -4 in assay [9]; -1.29 and -2.29 in [10]. Further, the z-score in assay [4] is -0.679 (inactive) and -1.35 (inactive).

The values are drawn from PubChem BioAssay.
